Structures are written as SMILES. Compounds without any hit were thinned out: in the full panel of roughly 83,000, 20% have a hit.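 Assay: single dose, 48 h. Readout: percent growth (0 = no net growth; negative = cell death). Active: <10.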 Values without a mark were called inactive. Active and inactive are the calls of the source.

For one assay, the system named is LOX IMVI melanoma. Put plainly: NCI-60 one-dose screen, 48 h (100 = growth as untreated, 0 = no growth, -100 = all killed). The note with it: 10 µM unless noted.
Regarding `CC/C(=C(/c1ccc(Cl)cc1)c1ccc(OCCN2CCCC2)cc1)c1ccc(OC)cc1`, the growth is 68.7%.
The same measure, in the same setting: the figure for `Nc1ncnc2c1N=C(c1ccc(Cl)cc1)CC(c1ccc3c(c1)OCO3)N2` (stereo not given) is 96.5%; for `N=C(N)c1ccc(-c2ccc(-c3ccc(F)cc3)o2)o1` it is -61.6% (active).
As for `CCCCC(=O)c1ccco1`, the growth was 99.6%.
For the compound `C/C(=C(/c1ccc(Cl)cc1)c1ccc(OCCN2CCCC2)cc1)c1ccc(Cl)cc1`, the growth is 78%.
The same measure, in the same setting: in the case of `COC(=O)c1c2c(c[n+]([O-])c1C)C(=O)C(NCc1ccccc1)=CC2=O` it was -30.1% (active); in that of `Fc1ccc(-c2nn(-c3ccccc3)cc2-c2nc3ccccc3o2)cc1`, 24.7%.
Still for that read-out and setting: the figure for `COc1ccc2c3c([nH]c2c1)C(=O)c1nc(C)ccc1C3=O` is 19.1%; for `CCN(C(=O)N1CCN(c2cc3c(cc2F)c(=O)c(C(=O)O)cn3C2CC2)CC1)c1nc(-c2ccc(Cl)cc2)cs1` it is 5.32% (active).
Still for that read-out and setting: the figure for `CCCNC(=O)Oc1ccc(/C(=C(/C)Cc2ccc(OC)cc2)c2ccc(OCCCN(C)C)cc2)cc1` is 73.4%.
Turning to `CC(=O)OCc1nc(C#N)c(N(C)C)o1`, the growth was 99.2%.
Still for that read-out and setting: the figure for `Cn1ccnc1C(=O)C(=O)Nc1ccc(CC(=O)Nc2ccccc2)cc1` is 100%; for `O=C(CN1C(=O)CCC1=O)Nc1ncc(Cc2ccc(F)cc2)s1` it is 94.3%; for `CNc1nc(S(=O)c2ccc(C#N)cc2)nc2ccccc12` (stereo not given) it is 76.5%.
With `Cn1c(-c2ccc(Br)cc2)c(O)c(=O)c2c(F)cccc21`, the growth was 40.2%.
`CCN(CC)CCCN1C(=O)c2c(c(C)c3c(oc4cc(O)ccc43)c2C)C1=O`: the growth is -93.5% (active).
Still for that read-out and setting: the figure for `Cn1ccc2c3c(ccc21)CC3=O` is 119%; for `O=C1N[C@@H]2NC(=[N+]3CCOCC3)N[C@@H]2N1` it is 98.3%; for `CCCCCOc1ccc(C(=O)/C(Br)=C/C(=O)O)cc1` it is 86.4%.
Same read-out and setting: the figure for `O=C(/C=C/c1ccccc1)c1cccc(OCCCOc2cccc(C(=O)/C=C/c3ccccc3)c2)c1` is 58.1%; for `O=C(Cc1ccccc1)Nc1nc(O)c(/C=C2\C(=O)C=Cc3ccccc32)s1` it is 97.6%; for `Nc1c(C(=O)Nc2ccncc2)sc2nc3c(cc12)CCCCCC3` it is 84.8%.
For the compound `COc1ccc(C(=O)Nc2cccc(C3CC(=O)c4c(cc(OC)c(OC)c4OC)O3)c2)cc1` (stereo not given), the growth is 26.1%.
On to `O=C(c1cc2ccccc2o1)c1nn(-c2ccccc2)/c(=N/N=Cc2cn(-c3ccccc3)nc2-c2cc3ccccc3oc2=O)s1`, for which the growth is 95.6%.
Still for that read-out and setting: the figure for `CCCCCCCCCCCCCCCCCCOc1ccccc1CC(=O)NCC[N+]1(C)CCCC1` is 53.4%.
Take `O=C(CSc1nc(-c2ccccc2)[nH]c1S(=O)(=O)c1ccccc1)NC1CC1`: the growth is 44.8%.
Same read-out and setting: the figure for `CC(C)N1CCN(Cc2ccc3c(NNC(=O)c4ccccc4)nc4cc(F)ccc4n23)CC1` is 6.12% (active); for `O=S(=O)(NCCCNc1nccc(-c2c(-c3ccc(F)c(O)c3)nc3occn23)n1)c1ccccc1` it is 39.6%.
On the same count and under the same terms, in the case of `COc1cc(-c2csc(NC(=O)c3cc(-n4cnc(C)c4)cc(C(F)(F)F)c3)n2)cc(OC)c1OC` it was 53.9%; in that of `COc1cc2c(c(OC)c1OC)CCC(c1cccc(C(=O)Nc3cccc(Br)c3)c1)O2` (stereo not given), 74%.
Same read-out and setting: the figure for `Cc1nn(-c2ccccc2)c(Oc2ccccn2)c1-c1nc2ccccc2s1` is 97.3%.
With `CSc1nnc(-c2cnn3c2NC(c2ccccc2)C3)n1-c1ccc(C(F)(F)F)cc1` (stereo not given), the growth is 61.3%.
On to `Cc1ccc(-c2cc(-c3ccc(Cl)cc3)nc(NC(=O)c3cccnc3)n2)cc1`, for which the growth is 95.7%.
Same read-out and setting: in the case of `CC1=C(C(=O)OC(C)C)C(c2ccc3c(c2)OCO3)NC(=S)N1` (stereo not given) it was 97.3%.
The same measure, in the same setting: in the case of `CCOC(=O)c1c2c(n3ccc(C)cc13)C(=O)c1ccccc1C2=O` it was 94%.
On the same count and under the same terms, the figure for `O=S(=O)(NCCNc1cc(-c2c(-c3cccc(O)c3)nc3sccn23)ccn1)c1ccc(C(F)(F)F)cc1` is 37.8%.
For the compound `Cc1nc2ncnc(Cl)c2[nH]1`, the growth is 97.5%.
Same read-out and setting: in the case of `N#Cc1nn(-c2cc(=O)[nH]c3ccc(Cl)cc23)c(N)c1C#N` it was 96.6%; in that of `C#COc1cccc(Nc2ncnc3ncc(NC(=O)CCl)cc23)c1`, -94.2% [6.25 µM] (active).
Still for that read-out and setting: the figure for `COC(=O)[C@]1(C)CCC[C@]2(C)[C@H]3C[C@H]4C(C(C)C)=C[C@]3(CC[C@H]21)[C@H]1[C@@H]4[C@@H](OCCC#N)CC[C@@H]1OCCC#N` is 59.7%.

A further assay relates to SK-MEL-28 melanoma. The assay is described as above. To be noted: 10 µM unless noted.
On to `CC/C(=C(/c1ccc(Cl)cc1)c1ccc(OCCN2CCCC2)cc1)c1ccc(OC)cc1`, for which the growth is 85%.
For the compound `Nc1ncnc2c1N=C(c1ccc(Cl)cc1)CC(c1ccc3c(c1)OCO3)N2` (stereo not given), the growth was 99.8%.
The same measure, in the same setting: the figure for `N=C(N)c1ccc(-c2ccc(-c3ccc(F)cc3)o2)o1` is 65.1%.
On the same count and under the same terms, the figure for `CCCCC(=O)c1ccco1` is 103%; for `C/C(=C(/c1ccc(Cl)cc1)c1ccc(OCCN2CCCC2)cc1)c1ccc(Cl)cc1` it is 92.8%.
On the same count and under the same terms, the figure for `COC(=O)c1c2c(c[n+]([O-])c1C)C(=O)C(NCc1ccccc1)=CC2=O` is -29.3% (active).
As for `Fc1ccc(-c2nn(-c3ccccc3)cc2-c2nc3ccccc3o2)cc1`, the growth is 108%.
The same measure, in the same setting: in the case of `COc1ccc2c3c([nH]c2c1)C(=O)c1nc(C)ccc1C3=O` it was 83.7%; in that of `CCN(C(=O)N1CCN(c2cc3c(cc2F)c(=O)c(C(=O)O)cn3C2CC2)CC1)c1nc(-c2ccc(Cl)cc2)cs1`, 40%; in that of `CCCNC(=O)Oc1ccc(/C(=C(/C)Cc2ccc(OC)cc2)c2ccc(OCCCN(C)C)cc2)cc1`, 94.1%.
Still for that read-out and setting: the figure for `CC(=O)OCc1nc(C#N)c(N(C)C)o1` is 109%; for `Cn1ccnc1C(=O)C(=O)Nc1ccc(CC(=O)Nc2ccccc2)cc1` it is 107%.
Still for that read-out and setting: the figure for `O=C(CN1C(=O)CCC1=O)Nc1ncc(Cc2ccc(F)cc2)s1` is 106%.
As for `CNc1nc(S(=O)c2ccc(C#N)cc2)nc2ccccc12` (stereo not given), the growth is 94.4%.
Same read-out and setting: the figure for `Cn1c(-c2ccc(Br)cc2)c(O)c(=O)c2c(F)cccc21` is 67.2%.
On the same count and under the same terms, the figure for `CCN(CC)CCCN1C(=O)c2c(c(C)c3c(oc4cc(O)ccc43)c2C)C1=O` is -85.1% (active).
Still for that read-out and setting: in the case of `Cn1ccc2c3c(ccc21)CC3=O` it was 112%.
Regarding `O=C1N[C@@H]2NC(=[N+]3CCOCC3)N[C@@H]2N1`, the growth is 101%.
Regarding `CCCCCOc1ccc(C(=O)/C(Br)=C/C(=O)O)cc1`, the growth is 87.4%.
As to `O=C(/C=C/c1ccccc1)c1cccc(OCCCOc2cccc(C(=O)/C=C/c3ccccc3)c2)c1`, the growth was 102%.
On to `O=C(Cc1ccccc1)Nc1nc(O)c(/C=C2\C(=O)C=Cc3ccccc32)s1`, for which the growth was 114%.
On the same count and under the same terms, the figure for `Nc1c(C(=O)Nc2ccncc2)sc2nc3c(cc12)CCCCCC3` is 88.6%; for `COc1ccc(C(=O)Nc2cccc(C3CC(=O)c4c(cc(OC)c(OC)c4OC)O3)c2)cc1` (stereo not given) it is 56.3%; for `O=C(c1cc2ccccc2o1)c1nn(-c2ccccc2)/c(=N/N=Cc2cn(-c3ccccc3)nc2-c2cc3ccccc3oc2=O)s1` it is 114%.
With `CCCCCCCCCCCCCCCCCCOc1ccccc1CC(=O)NCC[N+]1(C)CCCC1`, the growth was 84.2%.
Still for that read-out and setting: the figure for `O=C(CSc1nc(-c2ccccc2)[nH]c1S(=O)(=O)c1ccccc1)NC1CC1` is 120%.
Still for that read-out and setting: in the case of `CC(C)N1CCN(Cc2ccc3c(NNC(=O)c4ccccc4)nc4cc(F)ccc4n23)CC1` it was 29.5%.
Consider `O=S(=O)(NCCCNc1nccc(-c2c(-c3ccc(F)c(O)c3)nc3occn23)n1)c1ccccc1`, for which the growth is 24.7%.
`COc1cc(-c2csc(NC(=O)c3cc(-n4cnc(C)c4)cc(C(F)(F)F)c3)n2)cc(OC)c1OC`: the growth is 78.9%.
On the same count and under the same terms, in the case of `COc1cc2c(c(OC)c1OC)CCC(c1cccc(C(=O)Nc3cccc(Br)c3)c1)O2` (stereo not given) it was 87.9%; in that of `Cc1nn(-c2ccccc2)c(Oc2ccccn2)c1-c1nc2ccccc2s1`, 106%; in that of `CSc1nnc(-c2cnn3c2NC(c2ccccc2)C3)n1-c1ccc(C(F)(F)F)cc1` (stereo not given), 71.7%.
With `Cc1ccc(-c2cc(-c3ccc(Cl)cc3)nc(NC(=O)c3cccnc3)n2)cc1`, the growth is 106%.
As to `CC1=C(C(=O)OC(C)C)C(c2ccc3c(c2)OCO3)NC(=S)N1` (stereo not given), the growth is 106%.
On the same count and under the same terms, in the case of `CCOC(=O)c1c2c(n3ccc(C)cc13)C(=O)c1ccccc1C2=O` it was 111%.
On the same count and under the same terms, in the case of `O=S(=O)(NCCNc1cc(-c2c(-c3cccc(O)c3)nc3sccn23)ccn1)c1ccc(C(F)(F)F)cc1` it was 55.7%.
Still for that read-out and setting: the figure for `Cc1nc2ncnc(Cl)c2[nH]1` is 115%.
With `N#Cc1nn(-c2cc(=O)[nH]c3ccc(Cl)cc23)c(N)c1C#N`, the growth was 104%.
On the same count and under the same terms, the figure for `C#COc1cccc(Nc2ncnc3ncc(NC(=O)CCl)cc23)c1` is 55.4% [6.25 µM]; for `COC(=O)[C@]1(C)CCC[C@]2(C)[C@H]3C[C@H]4C(C(C)C)=C[C@]3(CC[C@H]21)[C@H]1[C@@H]4[C@@H](OCCC#N)CC[C@@H]1OCCC#N` it is 61.9%.

These data come from PubChem BioAssay (NCI).
